# Test results from PubChem BioAssay (NCI).
# This is part of a sample that, as a whole, favours compounds with a hit. Of some 83,000 tested, about 20% had one in any assay.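 Growth was measured after 48 h exposure to one concentration of compound in 96-well plates. Values under 10 count as active.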 Calls of active or inactive are those of the source.
# Tested on: NCI/ADR-RES ovarian
# Assay: NCI-60 one-dose screen, 48 h (100 = growth as untreated, 0 = no growth, -100 = all killed)
# Settings: 10 µM unless noted
# Procedure: Growth inhibition of the NCI/ADR-RES human […] tumor cell line is measured as a screen for anti-cancer activity. Cells are grown in 96 well plates and exposed to the test compound for 48 hours. Compounds are tested at a single concentration, which is 10^-5 M for most compounds. The reported endpoint is percent growth (GI% or GIPRCNT), where numbers from 0 - 100% represent growth inhibition, and numbers from -100% - 0 represent cell death. For example, a value of 40 represents 60% growth inhibition. A value of 0 means no net growth occurred over the course of the experiment. A value of -40 indicates 40% of cells at the beginning of the experiment died by the end of the experiment. A value of -100 means all cells are dead at the end of the experiment.
# NCI-60 Human Tumor Cell Lines Screen was performed using the standard one-dose NCI protocol, which is described in more detail at https://dtp.cancer.gov/discovery_development/nci-60/default.htm.
# Compounds with GIPRCNT values below 10 were considered active. Activity score was based on GIPRCNT using the following formula: […]
# Score is 0 for GIPRCNT values of 100 or above, 50 for GIPRCNT values of 0, and 100 for GIPRCNT values of -100.
row,SMILES,growth
1,CCOC(=O)C(Nc1ccccc1)C(=O)OCC,102% (inactive)
2,N#Cc1c(NN)n(C2OC(CO)C(O)C2O)c2ncnc(N)c12 (stereo not given),6.9% (active)
3,c1ccc(C(CC2=NCCCN2)c2ccccc2)cc1,101% (inactive)
4,O=C(/C=C/c1ccccc1)C(Br)C(Br)c1ccccc1 (stereo not given),39.7% (inactive)
5,COc1cccc(/C=N/N=C(N)N)c1,103% (inactive)
6,COc1ccc(/C(=C\c2cc(OC)c(OC)c(OC)c2)C(=O)N2CCN(c3ccccc3)CC2)cc1O,93.9% (inactive)
7,COc1ccc(-c2cn(-c3cccc(C(=O)/C=C/c4ccc(O)c(OC)c4)c3)c(=O)[nH]2)cc1,12.7% (inactive)
8,COc1ccc2[nH]cc(C(c3ccc(Cl)cc3)N3CCCC3)c2c1 (stereo not given),97.9% (inactive)
9,C=CCOc1c(Br)cc(Br)cc1Br,63.7% (inactive)
10,CCOC(=O)c1ccccc1SC(C[N+](=O)[O-])c1ccccc1 (stereo not given),112% (inactive)
11,CCC1CCc2nc3sc(C(=O)Nc4cccc(F)c4)c(N)c3cc2C1 (stereo not given),61.8% (inactive)
12,CCN(CC)c1ccc2nc3c4ccccc4c(=O)cc-3n(-c3ccccc3)c2c1,-7.19% (active)
13,CCC(C)C1NC(=O)c2nc(oc2-c2ccccc2)-c2csc(n2)-c2csc(n2)-c2nc(oc2C)-c2coc(n2)CNC(=O)C(C(C)CC)NC1=O (stereo not given),12.3% (inactive)
14,CCNS(=O)(=O)c1ccc(C)cc1,108% (inactive)
15,Cc1ccc(S(=O)(=O)NC(CCC(=O)Nc2ccc(Cl)cc2)C(=O)Nc2ccc(Cl)cc2)cc1 (stereo not given),39.6% (inactive)
16,CC(=O)[C@@]1(O)[C@H](C)C[C@H]2[C@@H]3C=C(C)C4=Cc5c(cnn5-c5ccccc5)C[C@]4(C)[C@H]3[C@@H](O)C[C@@]21C,27.1% (inactive)
17,COc1cc(Nc2ccnc3ccc(Br)cc23)cc(OC)c1OC,12.8% (inactive)
18,COc1ccc(-n2nc(C(=O)NCC(=O)Nc3nc4cc(OC)ccc4s3)c3ccccc3c2=O)cc1,1.75% (active)
19,COc1ccc2[nH]c(O)c(/C=c3/ccc4c(c3)N=C(c3ccc(F)cc3)N=4)c2c1,75.2% (inactive)
20,Cc1cc(C)cc(NC(=O)Cn2nncc2CN2C(=O)CSC2=O)c1,96.3% (inactive)

row,SMILES,growth
1,CC1=C(O)C(=O)C(c2c(C)cc(C)c(Br)c2C)=C(O)C1=O,73.4% (inactive)
2,CC(C)NC(=O)OCC#CCOC(=O)NC(C)C,109% (inactive)
3,O=C(CCCCCCc1nc2ccc(Br)cc2[nH]1)NO,-31.3% (active)
4,COc1cc(-c2csc(NC(=O)Nc3cccc(C(F)(F)F)c3)n2)cc(OC)c1OC,26.5% (inactive)
5,O=C(O)c1ccccc1N=Cc1ccccc1,100% (inactive)
6,CCCCCCCCCCCCCC[N+](C)(C)CCCCCCCCCCCCCC,104% (inactive)
7,O=C(Nc1ccc2[nH]c3ccccc3c2c1)c1ccccc1Cl,18.8% (inactive)
8,O=C(Nc1ccccc1)C(CCCCN1C(=O)c2ccccc2C1=O)N1C(=O)c2ccccc2C1=O (stereo not given),98.6% (inactive)
9,Cc1ccc(NC(=O)c2nc(S(C)(=O)=O)oc2-c2ccc(F)cc2)cc1Nc1ccc2ncn(C)c(=O)c2c1,96.2% (inactive)
10,CCCCC(CCc1ccccn1)C(=O)c1ccccc1 (stereo not given),104% (inactive)
11,COCCCNCC(=O)Nc1c(C)cccc1C,105% (inactive)
12,C=CCn1c(SCC(=O)Nc2ccc(C(=O)/C=C/c3ccc(Cl)cc3)cc2)nnc1-c1ccc(Cl)cc1,80.5% (inactive)
13,O=C(O)Cn1ccc2ccccc21,103% (inactive)
14,COC(=O)C(CCC(=O)CCl)N1C(=O)c2ccccc2C1=O (stereo not given),83.5% (inactive)
15,O=C(Cn1nncc1CN1C(=O)CSC1=O)Nc1ccc(F)cc1,97.6% (inactive)
16,Clc1ncnc2scc(C3COc4ccccc4O3)c12 (stereo not given),109% (inactive)
17,CCCCn1cnc(-c2cc(-c3ccccc3)cc(C(F)(F)F)c2)n1,103% (inactive)
18,COc1ccc(/C=C/C(=O)c2ccc(NC(=O)CSc3nnc(-c4ccc(OC)cc4)n3-c3ccccc3)cc2)cc1,102% (inactive)
19,C#CC[C@@H]1C[C@]2(C)[C@H]3CC=C4[C@H]5[C@@H](C)[C@H](C)CC[C@]5(C(=O)NCCCCN)CC[C@@]4(C)[C@]3(C)CC[C@H]2C(C)(C)[C@H]1OC(C)=O,86.1% (inactive)
20,O=C1/C(=C\c2cccn2C(=O)c2ccccc2)c2ccccc2N1c1c(Cl)cccc1Cl,82.2% (inactive)
